Several values for one entry are separate records, joined by “and”; a condition that tells them apart may be missing. Equal values may be shown once. Compounds without any hit were thinned out: in the full panel of roughly 83,000, 20% have a hit.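 For each line, cells grew in 96-well plates with the test compound present at a single concentration for 48 hours.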 Activity calls are given as the source filed them. How the source made its calls: active means growth percent below 10; inactive means the rest.
The compounds below were run on MDA-MB-468 breast (assay: NCI-60 one-dose screen, 48 h (100 = growth as untreated, 0 = no growth, -100 = all killed)). Details: 10 µM unless noted.

| Compound | growth |
| --- | --- |
| CN(C)C(=S)SCN1C(=O)c2ccc([N+](=O)[O-])cc2S1(=O)=O | 88.4% (inactive) |
| COc1cc2nc(N3CCN(C(=O)C4COc5ccccc5O4)CC3)nc(N)c2cc1OC (stereo not given) | 78.2% (inactive) and 104% (inactive) |
| CN(C)CCOC(=O)Nc1ccccc1Cl | 113% (inactive) |
| O=C(O)C(Cc1ccc(OS(=O)(=O)Cc2ccccc2)cc1)NS(=O)(=O)Cc1ccccc1 (stereo not given) | 105% (inactive) and 117% (inactive) |
| CC(O)C(NC(=O)C1CCCN1C(=O)CNC(=O)C1CC(=O)NCC(=O)NC(Cc2c[nH]c3ccccc23)C(=O)NC(Cc2ccc(O)cc2)C(=O)NCC(=O)NC(CO)C(=O)NC(CCC(N)=O)C(=O)NC(Cc2c[nH]c3ccccc23)C(=O)N1)C(=O)NCC(=O)NC(CCC(N)=O)C(=O)NC(CCCNC(=N)N)C(=O)NC(CC(=O)O)C(=O)O (stereo not given) | 100% (inactive) |
| C=C(C)[C@@H]1CC[C@]2(C)[C@H](CC=C3[C@@H]4CC(C)(C)CC[C@]4(CO)CC[C@]32C)[C@@]1(C)CCCN | -56.3% (active) |
| COc1ccc(Nc2[nH]n3c(=O)cc(C)nc3c2C(N)=O)c(OC)c1 | 97.3% (inactive) |
| O=S(=O)(c1ccc(NCSc2nc3ccccc3s2)cc1)c1ccc(NCSc2nc3ccccc3s2)cc1 | 95.8% (inactive) |
| CN1CCC(=C(c2ccccc2)c2ccccc2)C(c2ccccc2)C1 (stereo not given) | 87.6% (inactive) |
| CCC(c1cccc(Br)c1)C(C(=O)O)c1ccc(OC)cc1 (stereo not given) | 102% (inactive) |
| N/C(=N\C(N)=N\c1nc2ccccc2s1)c1ccc2ccccc2c1 | 109% (inactive) |
| Cc1ccc(/C=C2\SC(=S)N(CC(=O)NCCCN3CCOCC3)C2=O)cc1 | 94.9% (inactive) |
| CN1CCN(Cc2ccc(NC(=O)c3cncc(C#Cc4cnc5ccc(Cl)nn45)c3)cc2C(F)(F)F)CC1 | -20.1% (active) |
| Cc1ccc(S(=O)(=O)NC(=O)NCCSSCCNC(=O)NS(=O)(=O)c2ccc(C)cc2)cc1 | 97.6% (inactive) |
| COc1ccc(C(=O)/C=C/c2cc3ccccc3[nH]c2=O)cc1 | 17.6% (inactive) |
| COc1ccc(C(O)c2cc3c(N)c(C(=O)Nc4cccc(Br)c4)sc3nc2C)cc1 (stereo not given) | 19.6% (inactive) |
| COc1ccc(-c2nn(-c3cccc(Cl)c3)cc2-c2cc(-c3ccccc3)nc(N)n2)cc1 | 30% (inactive) |
| CC(C)[C@H]1c2[nH]c3ccccc3c2C[C@H]2C(=O)N(CCCCCCC(=O)NO)CC(=O)N12 | 64.2% (inactive) |
| CCOC(=O)C(CSC(c1ccccc1)(c1ccccc1)c1ccccc1)NC(=O)C(CSC(c1ccccc1)(c1ccccc1)c1ccccc1)NC(c1ccccc1)(c1ccccc1)c1ccccc1 (stereo not given) | 101% (inactive) |
| CCCCN1C(=O)/C(=c2\sc3n(c2=O)C2C(NN=3)N(CC)C(=O)N2CC)c2cc(C)ccc21 (stereo not given) | 65.4% (inactive) |

| Compound | growth |
| --- | --- |
| O=C(CSc1nnc(-c2ccc3nc(-c4ccc(Cl)cc4)[nH]c3c2)o1)Nc1ccc(C(=O)/C=C/c2ccc(Cl)cc2)cc1 | 100% (inactive) |
| Cc1cc2c(-c3nc4ccccn4c3NC34CC5CC(CC(C5)C3)C4)c(O)c(O)cc2c(O)c1-c1c(C)cc2c(-c3nc4ccccn4c3NC34CC5CC(CC(C5)C3)C4)c(O)c(O)cc2c1O | -10.7% (active) |
| COC(=O)N[C@H]1CCc2c(Cl)c(OC)c(OC)c(OC)c2-c2ccc(SC)c(=O)cc21 | -18.8% (active) |
| CCCCCCCCCCCCCCCCCC(=O)OCCCCCCCCCCCCC | 117% (inactive) |
| CCOC(=O)C(C#N)=C1CCN(C)CC1 | 123% (inactive) |
| O=C1/C(=C/c2ccccc2)SC(=Nc2ccccc2)N1Nc1ccccc1 | 1.39% (active) |
| NC(N)=Nc1ccc(Oc2cccc(Nc3cccc(C(F)(F)F)c3)c2)cn1 | -37.1% (active) |
| Nc1nc2nnc(-c3ccccc3)c(-c3ccccc3)n2n1 | 99.9% (inactive) |
| O=C(N/N=C\c1cccc([N+](=O)[O-])c1)N/N=C/c1cccc([N+](=O)[O-])c1 | 82% (inactive) |
| N#Cc1c2c(nc3n[nH]c(N)c13)CCCC2 | 93.6% (inactive) |
| CCOC(=O)c1cc(/C=C/c2cccc(Cl)c2)on1 | 60.3% (inactive) |
| O=C(Nc1ccccc1O)c1ccc(Oc2cccc(C(=O)Nc3ccccc3O)c2)cc1 | -27.2% (active) |
| CNC(=O)c1cc(Oc2ccc3nc(NC(=O)Nc4ccc(CN5CCOCC5)c(C(F)(F)F)c4)sc3c2)ccn1 | -17.2% (active) |
| CCc1ccc(CCC(=O)Nc2ncc(Cc3ccc(Cl)cc3)s2)o1 | 0.812% (active) |
| O=C(CCN1CCCCC1)c1ccc2ccccc2c1 | 92.1% (inactive) |
| O=CN1CCCCC1 | 95.6% (inactive) |
| COc1ccc2c(c1)NC(=O)CN2c1nc(NC2CC2)nc2ccccc12 | 8.4% (active) |
| Brc1cc(-c2cc(-c3ccc4c(c3)OC=CO4)[nH]n2)cs1 | 30% (inactive) |
| COc1ccc2c(C3=C(c4cn(C)c5ccccc45)C(=O)NC3=O)coc2c1 | 30.5% (inactive) |
| CCC(C)CC(CC)NCCN1CCN(C(CC)CC(C)CC)C1=S (stereo not given) | -43.6% (active) |
